Legend:
Test in all cases: thermal shift delta Tm vs DMSO control; higher = stronger stabilization (binding)
Conditions in all cases: 12.5 µM; protein concentration 2 µM
LOC_OS01G01410-cb001 = system: LOC_OS01G01410-cb001
In short: (§1)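 Thermal shift values come from differential scanning fluorimetry on purified rice kinase domains made in E. coli, with melting temperatures obtained from Boltzmann fits. Samples of 19.5 μl held 2 μM kinase, 100 mM potassium phosphate pH 7.5, 150 mM NaCl, 10% glycerol, 5 × SYPRO Orange and compound in DMSO, and were heated from 25°C to 95°C at 0.05°C/s. Each shift is a triplicate mean relative to the DMSO-only protein sample.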

LOC_OS01G02750-cb003 = system: LOC_OS01G02750-cb003
In short: as §1

LOC_OS01G10900-cb004 = system: LOC_OS01G10900-cb004
In short: as §1

LOC_OS01G13800-cb001 = system: LOC_OS01G13800-cb001
In short: as §1

LOC_OS01G14860-cb001 = system: LOC_OS01G14860-cb001
In short: as §1

LOC_OS01G21960-cb002 = system: LOC_OS01G21960-cb002
In short: as §1

LOC_OS01G39600-cb002 = system: LOC_OS01G39600-cb002
In short: as §1

LOC_OS01G48390-cb002 = system: LOC_OS01G48390-cb002
In short: as §1

LOC_OS01G51400-cb002 = system: LOC_OS01G51400-cb002
In short: as §1

LOC_OS01G52050-cb004 = system: T1, LOC_OS01G52050-cb004
T1 sequence (whole entry): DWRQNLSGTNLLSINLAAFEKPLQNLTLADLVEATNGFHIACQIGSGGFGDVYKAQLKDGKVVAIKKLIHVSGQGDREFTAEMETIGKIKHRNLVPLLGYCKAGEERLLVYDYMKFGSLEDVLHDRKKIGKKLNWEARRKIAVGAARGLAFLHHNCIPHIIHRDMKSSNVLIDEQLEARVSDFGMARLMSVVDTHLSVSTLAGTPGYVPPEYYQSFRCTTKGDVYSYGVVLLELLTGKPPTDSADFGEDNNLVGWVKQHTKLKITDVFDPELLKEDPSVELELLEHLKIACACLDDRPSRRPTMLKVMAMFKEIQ
In short: as §1
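Note: purified Escherichia coli-expressed rice kinase domain construct.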

SMILES	thermal shift delta Tm (LOC_OS01G01410-cb001) [°C]	thermal shift delta Tm (LOC_OS01G02750-cb003) [°C]	thermal shift delta Tm (LOC_OS01G10900-cb004) [°C]	thermal shift delta Tm (LOC_OS01G13800-cb001) [°C]	thermal shift delta Tm (LOC_OS01G14860-cb001) [°C]	thermal shift delta Tm (LOC_OS01G21960-cb002) [°C]	thermal shift delta Tm (LOC_OS01G39600-cb002) [°C]	thermal shift delta Tm (LOC_OS01G48390-cb002) [°C]	thermal shift delta Tm (LOC_OS01G51400-cb002) [°C]	thermal shift delta Tm (LOC_OS01G52050-cb004) [°C]
Cc1cccc(CC(=O)N2CCc3c2ccc(-c2cn(C)c4ncnc(N)c24)c3F)n1	1.17	6.31	2.32	-0.12	0.28	0.3	0.17	-0.13	0.48	1.35
CNc1nc(Nc2cn(C(C)(C)C#N)nc2C)ncc1C(F)(F)F	0.23	1.65	0.23	0.93	0.11	1.18	-0.3	0.76	0.31	0.37
O=C1NC(=O)[C@@H](c2cn3c4c(cccc24)CCC3)[C@@H]1c1c[nH]c2ccccc12 [Tivantinib (ARQ 197)]	0.55	0.06	0.15	0.17	0.16	0.75	0.54	0.43	0.27	0.75
Nc1nc(N)c(N=O)c(OCC2CCCCC2)n1	0.83	0.95	0.44	-0.3	1.5	1.67	-1.66	0.08	0.44	1.13
C[C@@H](Nc1cc(F)cc(F)c1)c1cc(C(=O)N(C)C)cc2c(=O)cc(N3CCOCC3)oc12	0.11	1.11	0.28	0.04	0.22	-0.4	-0.77	0.46	0.01	-0.12
CNC(=O)c1ccc(-c2cnc3ncc(Cc4ccc5ncccc5c4)n3n2)cc1F	0.07	0.51	0.48	-0.08	0.29	0.73	-0.03	0.24	-0.03	0.32
O=C(c1cccc(Cl)c1F)N1CCN(Cc2cccc(Nc3nccs3)n2)CC1	0.64	0.86	0.24	-0.45	4.28	0.14	2.61	1.3	0.25	4.36
CCC(=O)Nc1cccc(Oc2nc(Nc3ccc(N4CCN(C)CC4)cc3OC)ncc2Cl)c1	0.36	1.2	0.23	-0.06	-0.01	0.7	-0.79	0.98	0.38	0.14
C[C@H]1[C@H](C)CC[C@]2(C(=O)O)CC[C@]3(C)C(=CC[C@@H]4[C@@]5(C)C[C@@H](O)[C@H](O)[C@@](C)(CO)[C@@H]5CC[C@]43C)[C@H]12 [Asiatic Acid]	0.45	-0.18	0.15	1.17	0.23	0.75	0.1	0.45	0.17	0.2
O=c1cc(N2CCOCC2)oc2c1ccc1ccccc12	-0.07	2.24	1.69	0.55	0.74	-0.09	-0.09	0.43	-0.05	0.24
COc1cc2ncnc(Oc3cccc(NC(=O)Nc4cc(C(C)(C)C(F)(F)F)on4)c3)c2cc1OC	0.82	1.07	0.12	0.13	0.91	0.64	0.02	0.73	0.35	0.75
C[C@@H](Oc1cc(-c2cnn(C3CCNCC3)c2)cnc1N)c1c(Cl)ccc(F)c1Cl	2.96	1.71	1.58	-0.59	0.41	-0.27	0.93	5.62	0.05	4.57
CN(C)C/C=C/C(=O)Nc1ccc(C(=O)Nc2cccc(Nc3ncc(Cl)c(-c4c[nH]c5ccccc45)n3)c2)cc1	4.03	6.62	0.47	1.95	7.28	4.75	2.35	3.99	1.75	9.77
O=C(NOC[C@H](O)CO)c1ccc(F)c(F)c1Nc1ccc(I)cc1F	1.23	0.99	0.49	0.45	0.5	0.89	0.66	0.89	0.22	0.59
C=CC(=O)Nc1cccc(C)c1Nc1ncc2cc(-c3c(Cl)c(OC)cc(OC)c3Cl)ccc2n1	0.73	1.61	1.22	0.52	0.39	0.77	0.15	0.36	0.29	0.2
Cc1c[nH]c2nc(Nc3ccc(N4CCN(C)CC4)c(F)c3)nc(-c3cccc(CC#N)c3)c12	6.3	6.99	3.64	0.12	5.41	4.45	9.35	5.5	1.14	13.5
O=C(Nc1cccc(C(F)(F)F)c1)c1cccc2cc(Oc3cc(CO)ncn3)ccc12	0.74	0.11	0.77	0.56	0.71	0.94	-0.03	0.4	0.1	0.38
O=C(NCCO)c1cccc(-c2cc(Nc3ccc(OC(F)(F)F)cc3)ncn2)c1	0.32	0.32	0.34	0.62	1.32	0.44	0.3	2.99	0.2	1.46
COc1cc(N2CCN(C)CC2)ccc1Nc1ncc2c(n1)N(C)c1ccccc1C(=O)N2	0.72	1.11	1.07	-0.23	0.43	0.53	0.75	0.41	0.22	-0.22
CN1CCN(c2ccc3nc(-c4c(N)c5c(F)cccc5[nH]c4=O)[nH]c3c2)CC1 [Dovitinib (TKI-258) Dilactic Acid]	5.85	2.07	4.46	-0.49	1.65	3.5	4.66	3.4	0.79	6.33

Source: the supplement of paper PMC9694430
